ChEMBL document CHEMBL1961873, “Compounds: GSK PKIS; Assays: Nanosyn kinase panel” (2012)

Legend:
[1] = molecular target: T1, Serine/threonine-protein kinase TBK1 (Homo sapiens) (UniProt Q9UHD2); details: at 1 µM;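 further: values are mean inhibition of TBK1, screened as part of the GSK published kinase inhibitor set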
T1 sequence (whole entry): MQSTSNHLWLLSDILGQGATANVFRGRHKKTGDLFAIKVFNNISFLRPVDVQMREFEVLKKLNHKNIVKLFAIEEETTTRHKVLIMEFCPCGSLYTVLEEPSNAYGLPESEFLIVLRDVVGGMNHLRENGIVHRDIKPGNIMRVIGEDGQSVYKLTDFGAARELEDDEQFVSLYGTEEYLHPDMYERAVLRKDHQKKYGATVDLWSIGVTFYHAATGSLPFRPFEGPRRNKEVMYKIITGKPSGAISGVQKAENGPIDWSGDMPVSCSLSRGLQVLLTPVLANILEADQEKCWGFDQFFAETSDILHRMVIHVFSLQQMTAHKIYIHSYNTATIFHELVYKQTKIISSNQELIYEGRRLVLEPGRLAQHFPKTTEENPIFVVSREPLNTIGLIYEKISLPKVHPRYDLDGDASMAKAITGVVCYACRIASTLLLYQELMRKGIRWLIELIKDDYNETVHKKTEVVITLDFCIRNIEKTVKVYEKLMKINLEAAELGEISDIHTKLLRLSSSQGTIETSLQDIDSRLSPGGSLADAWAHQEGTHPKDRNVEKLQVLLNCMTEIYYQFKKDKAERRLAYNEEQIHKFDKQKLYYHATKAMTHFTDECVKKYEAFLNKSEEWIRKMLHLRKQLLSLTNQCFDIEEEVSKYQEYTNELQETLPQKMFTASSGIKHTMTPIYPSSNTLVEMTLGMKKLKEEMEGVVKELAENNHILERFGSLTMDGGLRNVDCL

[2] = molecular target: T2, Testis-specific serine/threonine-protein kinase 1 (Homo sapiens) (UniProt Q9BXA7); details: at 0.1 µM
T2 sequence (whole entry): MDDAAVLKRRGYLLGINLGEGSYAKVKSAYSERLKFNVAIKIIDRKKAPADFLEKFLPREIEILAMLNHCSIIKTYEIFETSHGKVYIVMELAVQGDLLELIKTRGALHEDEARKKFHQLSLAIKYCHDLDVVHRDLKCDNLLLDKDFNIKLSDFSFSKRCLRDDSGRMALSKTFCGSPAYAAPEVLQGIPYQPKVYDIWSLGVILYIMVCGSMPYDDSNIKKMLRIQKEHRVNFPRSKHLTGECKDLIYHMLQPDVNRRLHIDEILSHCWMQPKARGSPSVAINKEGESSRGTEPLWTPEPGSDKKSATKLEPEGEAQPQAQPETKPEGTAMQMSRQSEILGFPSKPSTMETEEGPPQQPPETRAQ

[3] = molecular target: T2, Testis-specific serine/threonine-protein kinase 1 (Homo sapiens); details: at 1 µM
[4] = molecular target: T3, Testis-specific serine/threonine-protein kinase 2 (Homo sapiens) (UniProt Q96PF2); details: at 0.1 µM
T3 sequence (whole entry): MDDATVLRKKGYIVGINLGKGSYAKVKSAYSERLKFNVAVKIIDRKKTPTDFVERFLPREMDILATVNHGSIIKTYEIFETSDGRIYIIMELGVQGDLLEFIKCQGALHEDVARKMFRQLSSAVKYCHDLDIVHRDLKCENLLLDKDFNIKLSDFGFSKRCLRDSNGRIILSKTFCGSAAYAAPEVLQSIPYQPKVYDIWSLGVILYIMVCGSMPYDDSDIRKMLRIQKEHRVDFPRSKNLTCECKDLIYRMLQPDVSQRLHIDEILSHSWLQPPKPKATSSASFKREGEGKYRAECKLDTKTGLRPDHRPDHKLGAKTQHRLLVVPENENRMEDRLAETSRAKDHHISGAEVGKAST

[5] = molecular target: T3, Testis-specific serine/threonine-protein kinase 2 (Homo sapiens); details: at 1 µM
[6] = molecular target: Casein kinase I isoform alpha (Homo sapiens) (UniProt P48729); details: at 0.1 µM
Casein kinase I isoform alpha (Homo sapiens), sequence (P48729 2-337 limits assumed): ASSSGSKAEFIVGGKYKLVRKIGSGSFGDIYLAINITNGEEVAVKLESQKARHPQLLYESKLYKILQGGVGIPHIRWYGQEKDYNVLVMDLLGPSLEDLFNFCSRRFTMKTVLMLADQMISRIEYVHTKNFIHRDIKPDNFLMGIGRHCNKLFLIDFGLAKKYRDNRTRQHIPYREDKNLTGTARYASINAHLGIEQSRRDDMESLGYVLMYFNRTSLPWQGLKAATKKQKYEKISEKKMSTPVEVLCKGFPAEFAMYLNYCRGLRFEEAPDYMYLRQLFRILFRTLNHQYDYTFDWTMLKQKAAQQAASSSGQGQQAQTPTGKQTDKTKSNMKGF

[7] = molecular target: Casein kinase I isoform alpha (Homo sapiens) (UniProt P48729); details: at 1 µM
[8] = molecular target: Casein kinase I isoform gamma-1 (Homo sapiens) (UniProt Q9HCP0); details: at 0.1 µM
Casein kinase I isoform gamma-1 (Homo sapiens), sequence (Q9HCP0 whole entry, looked up, canonical isoform): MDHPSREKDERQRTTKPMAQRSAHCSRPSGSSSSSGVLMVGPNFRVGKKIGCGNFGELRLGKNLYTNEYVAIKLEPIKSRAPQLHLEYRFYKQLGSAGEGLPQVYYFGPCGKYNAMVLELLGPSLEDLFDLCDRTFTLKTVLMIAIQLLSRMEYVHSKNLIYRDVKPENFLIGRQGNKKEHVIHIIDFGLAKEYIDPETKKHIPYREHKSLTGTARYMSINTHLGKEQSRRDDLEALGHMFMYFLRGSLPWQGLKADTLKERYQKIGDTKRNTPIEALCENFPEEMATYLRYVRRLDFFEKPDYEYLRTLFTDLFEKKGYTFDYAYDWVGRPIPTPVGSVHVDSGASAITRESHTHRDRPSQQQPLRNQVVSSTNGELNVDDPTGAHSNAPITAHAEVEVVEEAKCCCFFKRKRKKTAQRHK

[9] = molecular target: Casein kinase I isoform gamma-1 (Homo sapiens) (UniProt Q9HCP0); details: at 1 µM
[10] = molecular target: Casein kinase I isoform gamma-2 (Homo sapiens) (UniProt P78368); details: at 0.1 µM
Casein kinase I isoform gamma-2 (Homo sapiens), sequence (P78368 whole entry, looked up, canonical isoform): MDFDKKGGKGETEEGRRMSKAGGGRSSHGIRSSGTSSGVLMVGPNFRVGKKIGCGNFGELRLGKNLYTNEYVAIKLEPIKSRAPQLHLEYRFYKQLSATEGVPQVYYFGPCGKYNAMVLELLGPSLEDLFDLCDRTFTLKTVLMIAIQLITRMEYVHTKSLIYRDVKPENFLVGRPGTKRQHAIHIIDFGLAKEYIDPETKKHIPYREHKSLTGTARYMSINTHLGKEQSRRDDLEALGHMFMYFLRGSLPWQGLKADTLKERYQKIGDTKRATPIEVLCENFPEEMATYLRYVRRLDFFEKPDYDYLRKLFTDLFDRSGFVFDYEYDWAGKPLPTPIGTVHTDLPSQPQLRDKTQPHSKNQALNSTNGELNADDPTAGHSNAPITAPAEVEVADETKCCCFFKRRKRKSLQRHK

[11] = molecular target: Casein kinase I isoform gamma-2 (Homo sapiens) (UniProt P78368); details: at 1 µM
[12] = molecular target: Casein kinase I isoform gamma-3 (Homo sapiens) (UniProt Q9Y6M4); details: at 0.1 µM
Casein kinase I isoform gamma-3 (Homo sapiens), sequence (Q9Y6M4 whole entry, looked up, canonical isoform): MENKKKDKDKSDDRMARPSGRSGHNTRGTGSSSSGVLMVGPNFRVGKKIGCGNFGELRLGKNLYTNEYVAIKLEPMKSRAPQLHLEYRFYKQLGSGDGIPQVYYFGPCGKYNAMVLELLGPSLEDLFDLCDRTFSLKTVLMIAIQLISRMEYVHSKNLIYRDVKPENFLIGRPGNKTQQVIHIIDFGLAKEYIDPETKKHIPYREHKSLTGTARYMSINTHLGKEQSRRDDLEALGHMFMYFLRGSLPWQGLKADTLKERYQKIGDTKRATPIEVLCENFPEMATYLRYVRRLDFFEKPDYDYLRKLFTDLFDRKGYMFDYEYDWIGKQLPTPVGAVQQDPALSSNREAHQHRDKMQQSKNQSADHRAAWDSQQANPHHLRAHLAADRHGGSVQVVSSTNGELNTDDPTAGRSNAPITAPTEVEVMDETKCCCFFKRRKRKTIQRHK

[13] = molecular target: Casein kinase I isoform gamma-3 (Homo sapiens) (UniProt Q9Y6M4); details: at 1 µM
[14] = molecular target: Cyclin-dependent kinase 1 (Homo sapiens) (UniProt P06493); details: at 0.1 µM
Cyclin-dependent kinase 1 (Homo sapiens), sequence (P06493 whole entry, looked up): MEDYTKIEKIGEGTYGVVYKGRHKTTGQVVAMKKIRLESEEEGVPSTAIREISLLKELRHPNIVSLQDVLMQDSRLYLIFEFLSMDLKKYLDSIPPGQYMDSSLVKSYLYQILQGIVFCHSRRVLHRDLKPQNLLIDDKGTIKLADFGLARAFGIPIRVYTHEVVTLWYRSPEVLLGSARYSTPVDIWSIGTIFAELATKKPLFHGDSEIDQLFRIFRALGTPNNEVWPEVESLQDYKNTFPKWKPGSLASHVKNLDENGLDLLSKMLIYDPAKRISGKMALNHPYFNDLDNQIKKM

[15] = molecular target: Cyclin-dependent kinase 1 (Homo sapiens) (UniProt P06493); details: at 1 µM
[16] = molecular target: Cyclin-dependent kinase 2 (Homo sapiens) (UniProt P24941); details: at 0.1 µM
[17] = molecular target: Cyclin-dependent kinase 2 (Homo sapiens) (UniProt P24941); details: at 1 µM
[18] = molecular target: Cyclin-dependent kinase 2 (Homo sapiens) (UniProt P24941); details: at 0.1 µM; remark: listed apart in the source
[19] = molecular target: Cyclin-dependent kinase 2 (Homo sapiens) (UniProt P24941); details: at 1 µM; remark: listed apart in the source
[20] = molecular target: CDK3/Cyclin E (Homo sapiens) (UniProt P24864+Q00526); details: at 0.1 µM;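 further: reported percentages are mean inhibition values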
CDK3/Cyclin E (Homo sapiens), sequence (P24864 whole entry, looked up): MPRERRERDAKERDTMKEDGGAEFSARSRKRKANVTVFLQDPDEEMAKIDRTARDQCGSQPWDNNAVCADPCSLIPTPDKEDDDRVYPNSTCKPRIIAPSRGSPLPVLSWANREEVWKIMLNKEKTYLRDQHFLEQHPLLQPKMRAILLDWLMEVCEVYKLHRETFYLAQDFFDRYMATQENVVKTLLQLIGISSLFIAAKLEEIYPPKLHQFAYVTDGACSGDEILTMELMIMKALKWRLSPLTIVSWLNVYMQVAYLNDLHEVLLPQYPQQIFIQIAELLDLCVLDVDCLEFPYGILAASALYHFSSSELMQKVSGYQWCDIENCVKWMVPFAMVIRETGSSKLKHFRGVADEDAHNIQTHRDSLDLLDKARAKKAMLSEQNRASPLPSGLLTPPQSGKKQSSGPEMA
CDK3/Cyclin E (Homo sapiens), sequence (Q00526 whole entry, looked up): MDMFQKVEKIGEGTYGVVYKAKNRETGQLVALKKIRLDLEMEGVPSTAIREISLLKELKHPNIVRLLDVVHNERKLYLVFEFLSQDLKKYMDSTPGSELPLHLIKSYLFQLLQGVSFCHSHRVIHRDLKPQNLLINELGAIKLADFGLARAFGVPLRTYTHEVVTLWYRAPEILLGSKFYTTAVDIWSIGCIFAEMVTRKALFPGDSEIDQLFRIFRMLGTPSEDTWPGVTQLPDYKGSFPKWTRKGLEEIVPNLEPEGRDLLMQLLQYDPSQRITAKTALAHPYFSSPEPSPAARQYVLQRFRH

Row | SMILES | inhibition [1] | inhibition [2] | inhibition [3] | inhibition [4] | inhibition [5] | inhibition [6] | inhibition [7] | inhibition [8] | inhibition [9] | inhibition [10] | inhibition [11] | inhibition [12] | inhibition [13] | inhibition [14] | inhibition [15] | inhibition [16] | inhibition [17] | inhibition [18] | inhibition [19] | inhibition [20]
1 | CS(=O)(=O)Nc1ccc(-c2cc(-c3ccccc3)cc(C(N)=O)c2N)cc1 | 2.08% | 2.3% | 2.85% | 0.46% | 1.61% | 0.02% | 2.47% | 0.73% | 0.84% | 0.2% | 0.9% | 2.42% | 0.43% | 0.06% | -0.25% | 0.21% | 1.06% | 0.2% | 1.37% | -0.04%
2 | Cc1ccc(-c2cc3c(NC(=O)C4CC4)ncnc3o2)cc1 | 10.1% | 3.8% | 4.18% | 1.75% | 0.28% | 4.85% | 5.25% | 3.74% | 4.78% | 2.32% | 5.03% | 2.01% | 3.1% | 0.77% | 3.16% | 1.63% | 0.2% | 4.69% | 6.42% | 1.4%
3 | Cc1c2ccc(N(C)c3ccnc(Nc4cccc(S(N)(=O)=O)c4)n3)cc2nn1C | 8.43% | 3.59% | 3.32% | 1.26% | 1.14% | 3.21% | 4.51% | 1.31% | 1.52% | -0.37% | 0.79% | -0.12% | 1.23% | -2.06% | 1.04% | -1.06% | 4.54% | 2.08% | 4.14% | 3.58%
4 | CNC(=O)c1ncccc1Nc1nc(Nc2cc3c(cc2OC)CCCN3C(=O)CN(C)C)nc2[nH]ccc12 | 26.1% | 85.5% | 93.9% | 31% | 73.2% | 1.15% | 6.71% | 4.96% | 8.09% | 2.28% | 5.64% | 2.52% | 6.23% | 1.79% | 5.38% | 2.38% | 9.91% | 7.73% | 9.82% | 3.92%
5 | FC(F)(F)CNc1nccc(-c2cnn3ncccc23)n1 | 0.21% | 3.33% | 2.64% | -0.54% | -0.28% | 3.2% | 23.5% | 2.54% | 6.11% | 3.35% | 14.1% | 3.44% | 10.6% | 4.59% | 29.1% | 1.79% | 14.1% | 4.11% | 16.4% | 1.36%
6 | COc1ccc(Nc2ncc(-c3ccccc3)o2)cc1OC | 10.7% | 0.54% | 1.75% | 0.12% | 0.02% | 3.39% | 6.61% | 0.83% | 3.24% | 0.28% | 4.12% | -0.65% | 3.3% | 8.02% | 29.9% | 8.91% | 31.6% | 7.2% | 27.6% | 6.29%
7 | CS(=O)(=O)Nc1ccc(-c2ccc3c(NC(=O)C4CC4)n[nH]c3c2)cc1 | 7.65% | 2.9% | 2.78% | 0.58% | -0.76% | -2.5% | 3.8% | 2.55% | 4.34% | 1.91% | 4.11% | 4.47% | 2.66% | 0.29% | 3.65% | 2.2% | 6.28% | 2.71% | 5.01% | 0.71%
8 | CCS(=O)(=O)c1ccc(OC)c(Nc2ncc(-c3cccc(C(C)=O)c3)o2)c1 | 5.54% | 2.02% | 5.38% | 3.72% | 1.57% | 0.47% | 2.36% | 2.26% | 2.79% | 2.75% | 1.92% | 1.93% | 1.37% | 0.64% | 1.52% | 1.87% | 6.76% | 3.84% | 8.73% | 0.35%
9 | Cn1c(-c2nonc2N)nc2cnccc21 | 7.42% | 3.15% | 3.81% | 2.01% | 0.12% | 3.34% | 6.21% | 2.61% | 2.68% | 2.2% | 3.42% | 1.53% | 2.15% | 1.15% | 4.4% | 2.01% | 11.2% | 3.69% | 11.6% | 6.05%
10 | OCCCNc1nccc(-c2c(-c3ccc(F)cc3)nn3cc(C(F)(F)F)ccc23)n1 | 5.25% | 1.75% | -0.99% | 1.56% | -2.79% | 8.54% | 28.7% | 1.82% | 4.37% | 0.31% | 4.56% | 1.62% | 7.33% | 1.54% | 2.59% | 0.91% | -3.65% | 0.52% | 3.87% | 1.49%
11 | COC(=O)Nc1nc2cc(Oc3ccc(NC(=O)Nc4ccccc4)cc3)ccc2[nH]1 | 2.25% | 3.86% | 4.03% | 2.21% | 4.11% | 0.93% | 2.7% | 2.12% | 2.12% | 2.17% | 1.9% | 0.58% | 1.63% | 1.24% | 1.72% | 1.21% | 0.35% | 1.69% | 3.15% | 2.16%
12 | COc1ccccc1-c1cc(/C=C2\C(=O)Nc3ncc(Br)cc32)cc(Br)c1O | 6.07% | 4.24% | 6.09% | 2.5% | 1.91% | 2.91% | 5.66% | 5.05% | 5.44% | 3.14% | 6.34% | 4.08% | 3.37% | 3.53% | 5.31% | 2.84% | -1.47% | 7.89% | 9.34% | 5.76%
13 | COc1ccc(-c2nn3ncccc3c2-c2ccnc(Nc3ccc(F)c(F)c3)n2)cc1 | 5.55% | 4.21% | 5.79% | 2.03% | 5.03% | 4.64% | 6.66% | 4.01% | 4.36% | 3.31% | 3.56% | 3.89% | 3.22% | -0.93% | 2.75% | 0.74% | 3.93% | 3.63% | 3.97% | 1.3%
